The results in this text go back to PubChem BioAssay.

Activity calls are given as the source filed them. Unless noted, how the calls were made is not given here.

Experiment [1] can be described thus: HepG2 liver cancer cell viability effects, profiling panel, resazurin fluorescence, 24 h, PK04 Diversity Set (AID 1172). Further: test concentration not given here. The conditions noted are these: higher = more signal. Background: Resazurin is reduced to fluorescent resorufin, in cell work by metabolically active cells.
Experiment [2] can be described thus: basal S. cerevisiae growth modulation, no modifier, primary screen, OD600, strain BY4716, 24 h, basal condition (AID 1173). To be noted: OD600, 24 h, higher = more signal, called active from +8 up or from −8 down.
Experiment [3] is described as follows: MM1S myeloma cell viability, profiling panel, resazurin fluorescence, basal, 24 h, PK04 Diversity Set (AID 1174).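 Further: MM1S multiple myeloma cell line; test concentration not given here.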 The conditions noted are these: higher = more signal, called active from +8 up or from −8 down.
Experiment [4] has as its target Dihydroorotate dehydrogenase (quinone), mitochondrial (Plasmodium falciparum (isolate 3D7)) (UniProt Q08210). Nature of the experiment: PfDHODH enzyme inhibitors, primary screen, biochemical, C-terminal His tag, absorbance 600 nm (AID 1175).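 Further: recombinant parasite enzyme with a five histidine tag at its C terminus; test concentration not given here.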 To be noted: DCIP absorbance 600 nm, higher = more signal, called active from +8 up or from −8 down.
A short description of experiment [5]: P. aeruginosa biofilm formation inhibitors, primary screen, strain PAO1, LB-PBS medium, absorbance 600 nm (AID 1176). Further: test concentration not given here. The conditions noted are these: P. aeruginosa PAO1 growth/biofilm, A600, 12 h; higher = more signal.
Experiment [6] is described as follows: S. cerevisiae RM11-1a growth modifiers, primary screen, strain RM11-1a, OD600, basal, 24 h (AID 1177).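 Further: cultures grown under basal conditions with no added stressor; test concentration not given here.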 The conditions noted are these: OD600, 24 h, higher = more signal, called active from +8 up or from −8 down.
Experiment [7] in a line: E. coli acrAB mutant growth effects, primary screen, E. coli filamentation inducers, strain DRC39, OD650, 24 h (AID 1178).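 Further: growth measured as culture turbidity by optical density at 650 nm; test concentration not given here.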 To be noted: higher = more signal, called active from +8 up or from −8 down.
The nature of experiment [8]: E. coli acrAB mutant growth effects, primary screen, E. coli filamentation inducers, strain DRC39, OD650, 48 h (AID 1179).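 Further: screen aims at cell division blockers that make cells filament.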 To be noted: E. coli DRC39 delta-acrAB growth, higher = more signal, called active from +8 up or from −8 down.
Experiment [9] can be described thus: RPMI8226 myeloma cell viability, profiling panel, resazurin fluorescence, basal, 24 h, PK04 Diversity Set (AID 1180).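 Further: RPMI8826 multiple myeloma cell line at 5000 cells per well; test concentration not given here.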 To be noted: higher = more signal.
In experiment [10] the target is E3 ubiquitin-protein ligase XIAP (Homo sapiens) (UniProt P98170). Nature of the experiment: XIAP binders, primary screen, biophysical, small-molecule microarray, fluorescence 635 nm (AID 1181).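 Further: score merges 667 nm emission and signal to noise over triplicate slides.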 To be noted: small-molecule microarray binding, higher = more signal.
E3 ubiquitin-protein ligase XIAP (Homo sapiens), sequence (P98170 whole entry, looked up): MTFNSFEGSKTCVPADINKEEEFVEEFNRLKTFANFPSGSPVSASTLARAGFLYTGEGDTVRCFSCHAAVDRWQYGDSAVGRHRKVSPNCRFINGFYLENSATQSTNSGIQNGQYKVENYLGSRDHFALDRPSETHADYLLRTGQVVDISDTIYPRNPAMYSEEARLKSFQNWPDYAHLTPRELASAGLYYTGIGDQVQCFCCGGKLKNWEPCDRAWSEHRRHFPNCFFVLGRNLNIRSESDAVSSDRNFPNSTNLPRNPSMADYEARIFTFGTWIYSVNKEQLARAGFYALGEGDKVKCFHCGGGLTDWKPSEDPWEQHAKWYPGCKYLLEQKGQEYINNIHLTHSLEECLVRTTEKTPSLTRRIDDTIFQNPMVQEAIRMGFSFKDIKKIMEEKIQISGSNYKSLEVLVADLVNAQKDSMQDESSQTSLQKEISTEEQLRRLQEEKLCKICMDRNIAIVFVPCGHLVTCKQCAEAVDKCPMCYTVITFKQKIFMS

Dihydroorotate dehydrogenase (quinone), mitochondrial (Plasmodium falciparum (isolate 3D7)), sequence (Q08210 whole entry, looked up): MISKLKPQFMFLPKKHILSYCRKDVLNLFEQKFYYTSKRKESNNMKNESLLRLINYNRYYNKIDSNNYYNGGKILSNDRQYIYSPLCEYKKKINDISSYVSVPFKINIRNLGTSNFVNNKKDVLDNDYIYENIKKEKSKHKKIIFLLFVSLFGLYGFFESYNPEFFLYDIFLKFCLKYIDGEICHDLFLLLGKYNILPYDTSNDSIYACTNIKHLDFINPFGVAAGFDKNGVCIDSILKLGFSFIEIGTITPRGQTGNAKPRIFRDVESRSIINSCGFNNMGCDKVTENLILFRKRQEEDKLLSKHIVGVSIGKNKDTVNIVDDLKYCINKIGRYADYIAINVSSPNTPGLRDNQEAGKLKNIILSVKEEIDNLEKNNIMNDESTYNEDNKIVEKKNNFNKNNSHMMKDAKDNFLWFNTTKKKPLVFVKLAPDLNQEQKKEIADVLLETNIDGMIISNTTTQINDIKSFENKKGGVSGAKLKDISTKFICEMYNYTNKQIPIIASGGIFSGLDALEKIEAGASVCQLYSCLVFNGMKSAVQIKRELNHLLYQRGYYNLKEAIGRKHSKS

Regarding `CCOC(=O)C1=CCC(c2ccncc2)N(S(=O)(=O)c2ccc(C)cc2)C1` (stereo not given), the z-score in experiment [1] was -0.226; in experiment [2], -0.867 (inactive); in experiment [3] it was -1.14 (inactive); in experiment [5] it was -0.433 (inactive); in experiment [6], -0.364 (inactive); in experiment [7], -0.0978 (inactive). Also, the z-score in experiment [8] is 0.737 (inactive); in [9], -1.25. The composite z-score in experiment [4] was -1.2 (inactive); in experiment [10], -0.197.
For the molecule `O=C1O[C@@H](c2ccccc2)[C@@H](c2ccccc2)N2[C@@H](c3ccc(OCCO)cc3)[C@]3(C(=O)Nc4ccc(C#CC5=CCCCC5)cc43)[C@@H](C(=O)Nc3nc4ccccc4s3)[C@H]12`, the z-score is -0.533 in experiment [1]; 1.46 (inactive) in [2]; -1.21 (inactive) in experiment [3]; 3.52 (inactive) in experiment [5]; 2.53 (inactive) in [6]; -0.304 (inactive) in experiment [7]. Besides, the z-score in [8] was 0.141 (inactive); in [9], -1. Further, the composite z-score in experiment [4] is -4.05 (inactive); in experiment [10], -0.339.
On to `COc1cc2c(cc1O)C(C)N(Cc1sc3ccccc3c1Cl)CC2` (stereo not given), for which the z-score is 0.311 in experiment [1]; -0.961 (inactive) in experiment [2]; 0.0446 (inactive) in [3]; 0.668 (inactive) in [5]; -0.123 (inactive) in experiment [6]; 1.14 (inactive) in experiment [7]. The z-score in experiment [8] is 0.717 (inactive); in [9], -0.0875. Besides, the composite z-score in experiment [4] was -2.64 (inactive); in experiment [10], -0.148.
Turning to `COc1c(C)cc(-c2cc3c(c(CCc4ccccc4)n2)[Si](C(C)C)(C(C)C)O[C@H]3c2ccccc2)cc1C`, the z-score in [1] is -0.0275; in experiment [2], 0.597 (inactive); in experiment [3], 0.135 (inactive); in experiment [5], 0.608 (inactive); in experiment [6], 1.42 (inactive); in [7], -0.754 (inactive). For the same molecule, the z-score was -0.744 (inactive) in experiment [8] and -3.7 in [9]. In addition, the composite z-score in experiment [4] was 0.0798 (inactive); in experiment [10], -0.195.
For the molecule `COCCOC(=O)N1C(=O)[C@@]2(c3cc(C#CCCO)ccc31)[C@H](c1ccc(O)cc1)N1[C@H](c3ccccc3)[C@H](c3ccccc3)OC(=O)[C@H]1[C@@H]2C(=O)NC[C@H](O)c1ccccc1`, the z-score in experiment [1] was 1.63; in experiment [2], 0.597 (inactive); in [3], 0.763 (inactive); in experiment [5], 1.66 (inactive); in [6], 1.06 (inactive); in experiment [7], 1.04 (inactive). The z-score was 1.67 (inactive) in experiment [8] and 1.2 in [9]. Besides, the figures for the composite z-score in experiment [4] and in [10] were 0.612 (inactive) and 0.0256, respectively.
Turning to `COc1ccc([Si](C)(C)[C@H]2[C@H](CC(=O)N3CCC[C@H]3CO)O[C@@]3(C(=O)N(C)c4ccccc43)[C@@H]2C)cc1`, the z-score in experiment [1] was -0.395; in experiment [2], 0.264 (inactive); in experiment [3], -0.212 (inactive); in experiment [5], 1.32 (inactive); in [6] it was 0.554 (inactive); in experiment [7], 0.133 (inactive). The z-score in experiment [8] is -0.0566 (inactive); in [9], -0.418. Also, the composite z-score in experiment [4] is -0.269 (inactive); in experiment [10], 0.0473.
As to `COC(=O)[C@@]1(Cc2ccc(F)cc2)[C@H]2c3cc(C(=O)N4CCCC4)n(Cc4ccc(OC(F)(F)F)cc4)c3C[C@H]2CN1C(=O)c1ccccc1`, the z-score in [1] was 0.178; in [2], 0.944 (inactive); in experiment [3], -0.799 (inactive); in experiment [5] it was 0.827 (inactive); in experiment [6], 0.157 (inactive); in [7] it was -0.961 (inactive). Besides, the z-score in [8] was -0.678 (inactive); in experiment [9], -0.453. The composite z-score in experiment [4] was -0.132 (inactive); in [10], 0.0306.
In the case of `CC(C)[Si]1(C(C)C)OCc2cc(-c3ccc(-c4ccc(Cl)c(Cl)c4)o3)nc(-c3ccc(Oc4ccccc4)cc3)c21`, the z-score is -0.213 in experiment [1]; -3.1 (inactive) in [2]; -0.0996 (inactive) in experiment [3]; 0.574 (inactive) in [5]; 1.95 (inactive) in [6]; 0.223 (inactive) in experiment [7]. The z-score in experiment [8] is -0.262 (inactive); in experiment [9] it was -0.133. Also, the figures for the composite z-score in [4] and in experiment [10] were 0.936 (inactive) and 0.114, respectively.
As for `Cc1ccc(S[C@]2(C(=O)NC(C)C)CC(=O)N(Cc3ccccc3)[C@@H]2c2ccc(CO)cc2)cc1`, the z-score in experiment [1] was 0.15; in experiment [2] it was -0.0962 (inactive); in experiment [3] it was -0.792 (inactive); in experiment [5] it was 0.637 (inactive); in [6], -0.949 (inactive); in [7], 1.19 (inactive). In addition, the results for the z-score in experiment [8] and in experiment [9] were 1.62 (inactive) and 1, respectively. For the same molecule, the composite z-score in experiment [4] is -1.33 (inactive); in experiment [10] it was -0.177.
With `CCCCC=C[C@@H](NC(=O)C(C)(C)C)c1ccccc1`, the z-score in experiment [1] is -1.12; in [2], 2.43 (inactive); in experiment [3] it was -2.58 (inactive); in [5], 0.563 (inactive); in [6], 2.07 (inactive); in experiment [7] it was -0.275 (inactive). Moreover, the z-score was -0.0819 (inactive) in experiment [8] and -3.59 in experiment [9]. Besides, the values for the composite z-score in experiment [4] and in experiment [10] were 0.507 (inactive) and -0.0095, respectively.
Take `COc1ccc(NN2C(C(O)c3ccc(F)cc3)C=CC3C(=O)N(C4CCCCC4)C(=O)C32)cc1` (stereo not given): the z-score in experiment [1] was -0.598; in [2] it was 0.0789 (inactive); in experiment [3] it was -0.209 (inactive); in experiment [5], 1.68 (inactive); in experiment [6] it was 0.816 (inactive); in experiment [7], -0.385 (inactive). Further, the z-score in experiment [8] was -0.0595 (inactive); in [9], -0.352. Moreover, the composite z-score in [4] was -0.328 (inactive); in experiment [10], -0.0726.
Consider `Cc1ccc(S[C@]2(C(=O)NC3CC3)CC(=O)N(C3Cc4ccccc4C3)[C@@H]2c2ccc(CO)cc2I)cc1`, for which the z-score in experiment [1] is -0.386; in experiment [2], -4.29 (inactive); in experiment [3] it was -2.54 (inactive); in experiment [5] it was 0.0493 (inactive); in experiment [6], 0.283 (inactive); in [7], 0.112 (inactive). Moreover, the z-score in experiment [8] was -0.266 (inactive); in experiment [9], -1.24. For the same molecule, the composite z-score in experiment [4] was 0.282 (inactive); in [10], -0.174.
Consider `CC(C)c1ccc(NN2C(C(O)C(C)c3ccccc3)C=CC3C(=O)N(c4ccccc4)C(=O)C32)cc1` (stereo not given), for which the z-score in [1] was -1.72; in experiment [2], 0.0145 (inactive); in experiment [3], -1.23 (inactive); in [5], 1.22 (inactive); in [6] it was 0.208 (inactive); in experiment [7], -0.828 (inactive). The z-score was -0.764 (inactive) in experiment [8] and -1.2 in experiment [9]. Moreover, the composite z-score in experiment [4] is -0.259 (inactive); in [10] it was 0.155.
